Experiment in all cases: PBM binding z-score (relative to random genomic background probes); higher = stronger binding; sequences stand for … in GC…GCGATTGACAGCGTAGAATGAAGG
The subject of test [1] is FXR:RXRa (NR concentration 270 nM, RXRa partner concentration 90 nM). Put shortly:
(§1)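 Probes were double-stranded and carried 34-nt variable regions with direct-repeat seeds, single-nucleotide variants, half-site ablations and random human genomic background sequences, printed on custom Agilent 4×180K protein-binding microarrays. Arrays were incubated 1 h with ligand-free nuclear receptor dimers in PBS pH 7.4, 2% milk, 0.02% Triton X-100, 1 mM DTT, 0.2 mg/mL BSA and 0.4 mg/ml salmon testes DNA. Antibodies against each partner (one per run) detected binding, and scanned fluorescence was regression-normalized. Binding z-scores use the random background probes as reference.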

The test system of test [2] is LXRa:RXRa (NR concentration 270 nM, RXRa partner concentration 90 nM). Put shortly:
as §1

Test [3] relates to LXRa homodimer (NR concentration 270 nM). Put shortly:
as §1

For test [4], the system named is LXRb:RXRa (NR concentration 270 nM, RXRa partner concentration 90 nM). Put shortly:
as §1

For test [5], the system named is LXRb homodimer (NR concentration 270 nM). Put shortly:
as §1

Test [6] deals with PPARa:RXRa (NR concentration 270 nM, RXRa partner concentration 90 nM). Put shortly:
as §1

Test [7] relates to PPARg:RXRa (NR concentration 180 nM, RXRa partner concentration 90 nM). Put shortly:
as §1

Test [8] deals with PPARg:RXRa 270nM:90nM, anti-RXR (NR concentration 270 nM, RXRa partner concentration 90 nM). Put shortly:
as §1

Test [9] deals with PPARg:RXRa 30nM:10nM, anti-RXR (NR concentration 30 nM, RXRa partner concentration 10 nM). Put shortly: as §1
Test [10] relates to PPARg:RXRa 90nM:30nM, anti-RXR (NR concentration 90 nM, RXRa partner concentration 30 nM). Put shortly: as §1
Test [11] concerns PPARg:RXRa DBDmut IVT, anti-RXR (DBD mutation: RXRa K156A/R161A, NR concentration 270 nM, RXRa partner concentration 90 nM). Put shortly: as §1
For test [12], the system named is PPARg:RXRa IVT, anti-PPARg (NR concentration 270 nM, RXRa partner concentration 90 nM). Put shortly: as §1
In test [13] the test system is PPARg DBDmut:RXRa IVT, anti-PPARg (DBD mutation: PPARg1 K132A/R137A, NR concentration 270 nM, RXRa partner concentration 90 nM). Put shortly:
as §1

The subject of test [14] is PPARg DBDmut IVT, anti-PPARg (DBD mutation: PPARg1 K132A/R137A, NR concentration 270 nM). Put shortly: as §1
Test [15] concerns PPARg homodimer (NR concentration 180 nM). Put shortly: as §1
Test [16] has as its system PXR:RXRa (NR concentration 270 nM, RXRa partner concentration 90 nM). Put shortly:
as §1

The test system of test [17] is PXR homodimer (NR concentration 270 nM). Put shortly: as §1
For test [18], the system named is RARa:RXR (NR concentration 270 nM, RXRa partner concentration 90 nM). Put shortly:
as §1

In test [19] the test system is RARa homodimer (NR concentration 270 nM). Put shortly: as §1
Test [20] deals with RARb:RXRa (NR concentration 270 nM, RXRa partner concentration 90 nM). Put shortly: as §1

Turning to TCTCGCAGGCCAGAGGGTCACTCAAGAGGTACGG, the PBM binding z-score is 1.04 in test [1]; 1.1 in test [2]; -0.517 in [3]; 1.02 in test [4]; -1.09 in test [5]; 2.32 in test [6]. Further, the PBM binding z-score came out at 0.92 in [7]; 1.95 in [8]; 2.05 in test [9]; 1.91 in [10]; 0.998 in test [11]; 0.394 in test [12]. The PBM binding z-score is -0.712 in [13]; -0.719 in [14]; 0.381 in test [15]; 1.62 in test [16]; -0.348 in [17]; 2.25 in [18]. Moreover, the PBM binding z-score is -0.311 in [19] and 2.45 in test [20].
ATCGAAAGGTAGACGAGGTGAGTATACACCGTTT: the PBM binding z-score was 0.276 in test [1]; -0.145 in test [2]; -0.253 in [3]; -0.306 in [4]; -0.37 in test [5]; 0.231 in [6]. The PBM binding z-score is 0.859 in test [7]; 0.249 in test [8]; 0.55 in test [9]; 0.0652 in test [10]; 0.012 in [11]; 0.628 in [12]. Moreover, the PBM binding z-score was 0.703 in test [13]; 0.518 in test [14]; 0.162 in test [15]; -0.0156 in test [16]; -0.144 in test [17]; 0.31 in test [18]. In addition, the results for the PBM binding z-score in test [19] and in test [20] were 0.224 and 0.438, respectively.
In the case of GGGACGAGGGCAAAGTTGATAGCATCTGTCGACG, the PBM binding z-score is 1.7 in test [1]; 1.11 in test [2]; -0.058 in test [3]; 1.41 in [4]; 0.182 in test [5]; 3.68 in [6]. Besides, the PBM binding z-score in test [7] was determined as 6.58; in [8], 6.7; in [9], 5.3; in test [10], 6.62; in test [11], 2.42; in test [12] it was 3.76. The PBM binding z-score came out at 0.246 in [13]; 0.748 in [14]; 1.07 in [15]; 1.44 in test [16]; 0.491 in [17]; 1.48 in test [18]. Moreover, the PBM binding z-score in [19] came to 0.362; in test [20] it was 2.46.
Consider CGAACTAGGTCAAGTACAGTGAATCTCCGCACGC, for which the PBM binding z-score was 4.5 in [1]; 2.83 in [2]; 0.474 in [3]; 2.32 in test [4]; 0.607 in test [5]; 4.85 in test [6]. The PBM binding z-score in test [7] stood at 7.57; in test [8], 6.29; in test [9], 4.41; in [10] it was 5.92; in test [11], 8.4; in test [12], 8.26. In addition, the PBM binding z-score amounted to 1.96 in [13]; 1.97 in test [14]; 2.76 in [15]; 1.8 in test [16]; 0.0981 in test [17]; 2.37 in test [18]. The PBM binding z-score in test [19] came out at 0.517; in test [20] it was 4.19.
As to TTACCAAGTTGAAAGGTCGTTGATGCACGCCTTG, the PBM binding z-score in test [1] was 2.79; in test [2], 2.74; in [3], 0.48; in test [4] it was 2.17; in [5], -0.00674; in test [6] it was 3.78. For the same sequence, the PBM binding z-score was 4.15 in test [7]; 5.58 in test [8]; 3.84 in test [9]; 5.07 in test [10]; 0.565 in [11]; 1.78 in test [12]. The PBM binding z-score is -0.471 in [13]; 0.0768 in test [14]; 1.5 in [15]; 3.35 in [16]; 0.56 in [17]; 4.05 in [18]. Moreover, the PBM binding z-score in test [19] is 0.532; in [20], 2.34.
Take AATACAGGGTCATCGTAGCCCAGAGTACGCACAG: the PBM binding z-score was 6.98 in test [1]; 5.87 in test [2]; 2.36 in [3]; 4.47 in test [4]; 1 in test [5]; 5.89 in test [6]. Moreover, the PBM binding z-score in [7] was determined as 6.62; in [8] it was 6.26; in test [9], 3.25; in [10], 4.75; in test [11], 3.35; in test [12], 5.25. Moreover, the PBM binding z-score was 2.19 in test [13]; 2.43 in [14]; 2.47 in test [15]; 4.07 in test [16]; 0.552 in test [17]; 4.59 in test [18]. Moreover, the PBM binding z-score in test [19] worked out at 0.855; in test [20] it was 4.29.
With TCATATAGGTAAATGTTAGGTGAAAGTCCGATCT, the PBM binding z-score worked out at 1.64 in test [1]; 1.44 in test [2]; 0.543 in [3]; 1.22 in test [4]; 0.304 in [5]; 1.64 in [6]. The PBM binding z-score in [7] stood at 1.04; in test [8], 2.53; in test [9] it was 4.07; in [10] it was 3.22; in [11], 4.12; in test [12], 2.63. In addition, the PBM binding z-score in [13] is 1.47; in test [14] it was 1.82; in [15] it was 1.66; in test [16], 0.918; in test [17] it was 0.8; in test [18], 1.63. The PBM binding z-score in test [19] was determined as 1.9; in test [20] it was 0.728.

These data come from the supplement of paper PMC6555819.
